Screening data: PubChem, National Center for Advancing Translational Sciences (NCATS)
A selection: hits, their analogues and other compounds. The true share with any hit is near 19%.
DT40 TDP1 CPT: DT40-hTDP1 cell growth loss with CPT | chicken DT40 Tdp1-/-;hTDP1 cells + 20 nM CPT, ATP luminescence, 48 h | Potency, µM (doses to about 46.2 µM), for inactives: at the top dose activity change, negative = growth inhibition, most hits filed as inhibitors | actives 12% (n = 420,000); further: potency means the concentration at half of the fitted maximal effect; nearly all actives have a fitted effect of over 55% in size
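Chicken DT40 Tdp1-/- cells complemented with human TDP1, 400 cells/well, exposed to compounds plus 20 nM camptothecin for at least 48 h at 37 C; viability read as ATP content by CellTiter-Glo luminescence.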
HT1080 IDH1KD tx: toxicity to HT-1080 IDH1 knockdown cells (counter line); Potency, µM (doses to about 46.1 µM), for the others: at the highest dose activity, negative = toxicity, most hits filed as cytotoxic; actives 2% (n = 360,000); HT-1080 IDH1 knockdown viability, ATP luminescence, 48 h;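 further: potency means the concentration at half of the fitted maximal effect; 0% = DMSO wells and -100% = cell-free medium wells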
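In this qHTS, HT-1080 cells depleted of IDH1 are exposed for 48 h at 37 °C to compound titrations. Toxicity is scored from CellTiter-Glo luminescence, with DMSO as full viability and medium alone as none.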
IL1B secr inh: blocks inflammasome-driven IL-1 beta release; THP-1 LPS/ATP IL-1B secretion, AlphaLISA, 16 h; stronger effect = lower value; activity change, % at 57.5 µM; actives 4.7% (n = 360,000); AID 743279; in the data active means activity change below about -50%; inconclusive means mostly about -30% to -49%
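THP-1 cells pretreated 1 hr with compounds (up to 57.5 uM final), then stimulated with LPS (250 ng/mL final) plus ATP (1.25 mM final); secreted IL-1B measured by AlphaLISA after 16 hr, decreased signal indicating inhibition.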
DT40 TDP1 no CPT: qHTS for Inhibitors of human tyrosyl-DNA phosphodiesterase 1 (TDP1): qHTS in cells in absence of CPT; Potency, µM (highest dose often 46.2 µM), inactives show at the top dose activity change, negative = growth inhibition, actives largely listed as inhibitors; actives 15% (n = 420,000); DT40 Tdp1-/- hTDP1 cells, no CPT, ATP luminescence, 48 h; further: potency means the concentration at half of the fitted maximal effect; nearly all actives have a fitted effect of over 55% in size
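Luminescent ATP content (CellTiter-Glo) served as the growth readout. Knockout chicken DT40 cells expressing human TDP1 were exposed to compounds without camptothecin for a minimum 48 hr at 37 °C.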
HT1080NT lethal: kills 2HG-producing HT-1080-NT fibrosarcoma cells | AID 686970 | Potency, µM (doses to about 46.1 µM), inactives show at the top dose activity, negative = less viability, actives largely listed as cytotoxic | actives 1.6% (n = 360,000) | HT-1080-NT fibrosarcoma viability, CellTiter-Glo ATP luminescence, 48 h;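 further: NT is the 2HG producing partner of a matched IDH1 knockdown line; potency means the concentration at half of the fitted maximal effect; 0% = DMSO-treated cells and -100% = media-only wells without cells; nearly all actives have a fitted effect of over 55% in size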
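Compounds were tested in concentration-response format on HT-1080-NT cells for 48 hours at 37 degrees C. Cell viability came from CellTiter-Glo luminescence; curves were classified by r2, response magnitude and activity.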
Numbers without * were called inactive; ? = inconclusive; · = no result shown. Unless noted, the call rests on the fitted dose curve; in most records, active means well fitted curve in the direction sought with a large enough effect; inconclusive means small, poorly fitted or top-dose-only effect, or another doubt; inactive means no such curve, though single readings can be large; an effect the other way counts as inactive or inconclusive. Unless noted, on the % scale 0 is the no-effect control and ±100 the full control effect.

SMILES | DT40 TDP1 CPT | HT1080 IDH1KD tx | IL1B secr inh | DT40 TDP1 no CPT | HT1080NT lethal
CNc1c(Cl)cc(C=O)cc1Cl | 5% | · | · | -10% | ·
CC(C)NC(=O)c1cc(C2CCCCN2C(=O)OCCF)on1 (stereo unspecified) | -1% | 18% | -67* | 6% | 0%
Cc1ccc(OCC(=O)OCC(=O)c2c(N)n(C)c(=O)n(C)c2=O)cc1C | -3% | 15% | 17 | -7% | 14%
CCOC(=O)c1c(C)[nH]c(C)c1S(=O)(=O)N(C)CC(=O)NCc1ccc(F)cc1 | -1% | 1% | 53 | 5% | -1%
COc1ccccc1/C=C/C(=O)OCC(=O)c1cc(C)n(C)c1C | ? | 19% | -14 | ? | 23%
Cc1ccc2nc(SCC(=O)Nc3ccc4c(c3)CCC4)[nH]c2c1 | 18µM* | -21% | 0 | ? | -28%
O=C1CC(c2ccccc2F)c2cc3c(cc2N1)CCC3 (stereo unspecified) | 3.3µM* | 0.89µM* | 41 | 4.6µM* | 1.6µM*
O=c1c2ccsc2ncn1Cc1ccc(Cl)cc1 | ? | -7% | -2 | 18µM* | -12%
Cn1cc([N+](=O)[O-])c(C(=O)n2cccn2)n1 | 2% | 12% | -14 | -7% | 5%
O=C(CSc1nc2ccccc2n1CC(=O)Nc1ccc(F)cc1F)Nc1ccc(F)cc1 | ? | · | · | -5% | ·
COc1ccccc1-c1c(C)nn2c(N3CCN(Cc4ccccc4)CC3)cc(C)nc12 | ? | ? | -20 | ? | ?
COc1ccccc1C(=O)NCC(=O)N=Nc1c(O)n(C(C)C)c2ccccc12 | ? | 4% | -7 | 18µM* | -3%
O=C(COc1ccc(F)cc1)Nc1nnc(SCc2cc(=O)n3ccccc3n2)s1 | -9% | · | · | ? | ·
COc1ccc([N+](=O)[O-])cc1NC(=O)CSc1ccc2ccccc2c1 | 23µM* | -30% | 16 | ? | ?
Cc1nc(COc2ccc(C(=O)Nc3ccccc3N3CCOCC3)cc2)cs1 | ? | -16% | ? | 15µM* | -11%
O=C1NC2(C=Cc3c(ccc4ccccc34)O2)Oc2ccccc21 (stereo unspecified) | 23µM* | ? | -5 | 23µM* | -15%
CCOC(=O)c1c(CN2CCN(Cc3ccccc3)CC2)n(C)c2cc(Br)c(OC)cc12 | ? | 18% | -10 | 16µM* | 0%
C/C(=N\NC(=O)c1cc2ccccc2cc1O)c1cc2ccccc2o1 | ? | ? | 101 | 15µM* | ?
O=C(OCCOc1ccc(Br)cc1)c1ccc(Cl)c(S(=O)(=O)N2CCOCC2)c1 | 6% | -11% | 7 | ? | -12%
O=[N+]([O-])c1csc2ccccc12 | 11% | 0% | 7 | -10% | 4%
CCC(C)(c1nnnn1-c1c(C)cccc1C)N(N=O)c1cccc(C(F)(F)F)c1 (stereo unspecified) | 26µM* | -23% | 14 | 21µM* | 0%
Cc1ccc(S(=O)(=O)N2CCOCC2)cc1NC(=O)Cn1nnc(-c2ccccc2)n1 | -19% | -2% | 10 | -23% | -2%
CC1CCN(S(=O)(=O)N2CCC(C(=O)NCc3ccc(F)cc3Cl)CC2)CC1 | -24% | 0% | -24 | ? | -10%
O=C(Nc1nn[nH]n1)c1cc(-c2ccc(Cl)c(Cl)c2Cl)nc2ccccc12 | 2% | 0% | 2 | 1% | 0%
C[C@]12c3[nH]c4cc(-c5ccco5)ccc4c3CCN1C(=O)[C@@H](CC(=O)NCCC1=CCCCC1)C[C@@H]2C(=O)N1CCOCC1 | 16µM* | -23% | 0 | 21µM* | -17%
SMILES | DT40 TDP1 CPT | HT1080 IDH1KD tx | IL1B secr inh | DT40 TDP1 no CPT | HT1080NT lethal
O=C(C[C@H]1C/C=C\C[C@H](NC(=O)OCC2c3ccccc3-c3ccccc32)C(=O)OC[C@H](Cc2ccccc2)NC1=O)N[C@H](CO)Cc1ccccc1 | 5.2µM* | ? | 8 | 5.2µM* | ?
COc1ccc(CNC(=O)CN(Cc2ccccc2)C(=O)CCC(=O)Nc2ccccn2)cc1 | -3% | 3% | 2 | -25% | 11%
Cc1ccccc1OCC(=O)Nc1ccc2nc(SCC(=O)N(C)c3ccccc3)sc2c1 | 18µM* | · | · | 10µM* | ·
CCCCOC(=O)c1ccc(NC(=O)Cc2coc3ccc(C(C)C)cc23)cc1 | 26µM* | · | · | 23µM* | ·
O=C(NN=c1c(=O)c2ccccc2c1=O)c1ccccc1 | 18µM* | 0% | ? | 18µM* | 12%
CN(Cc1ccccc1)C(=O)c1ncn(Cc2ccccc2)c1C(=O)N(C)Cc1ccccc1 | ? | -1% | -3 | 18µM* | 0%
CC(C)C[C@@H]1NC(=O)[C@H](Cc2ccccc2)N(C)C(=O)[C@H](C)NC(=O)c2ccccc2NC(=O)[C@H](Cc2ccc(O)cc2)N(C)C1=O | 16µM* | -12% | -5 | 15µM* | -20%
COCC1CCN(Cc2nc(-c3ccc(OC)cc3)no2)CC1 | -1% | 0% | 11 | -25% | 10%
CCCN1CNc2c(c(=O)[nH]c(=S)n2CCc2cc(Cl)ccc2Cl)C1 | ? | -7% | · | ? | -18%
COC(=O)c1ccc(NC(=O)CSc2nc3ccc(OC)cc3[nH]2)cc1 | 23µM* | · | · | 23µM* | ·
Cc1nn(-c2ccccc2)c(Cl)c1C(=O)OCC(=O)N(C)c1c(N)n(Cc2ccccc2)c(=O)[nH]c1=O | 5% | 10% | 10 | -16% | 3%
COc1ccc(Cn2c(C)nc3ccc([N+](=O)[O-])cc3c2=O)cc1 | ? | -3% | 3 | 21µM* | -2%
CSc1ccc(CCNC(=O)C2CCN(c3nc4ccccc4nc3C(F)(F)F)CC2)cc1 | 15µM* | · | · | 12µM* | ·
COCCCOc1cc(NCc2ccccc2)c2ncn(C(C)C)c2c1 | 3% | 1% | -1 | -18% | 0%
C/C(=N\NC(=S)NC1CCCCC1)c1cccs1 | 13µM* | -14% | 19 | 10µM* | -14%
c1ccc(-c2cn3nc(-c4ccccc4)sc3n2)cc1 | -1% | 7% | -4 | 2% | 0%
C[C@H]1CN=C(N(C)C)N1CCC1CCCC1 | ? | -8% | -12 | ? | 1%
